# Reference: the supplement of paper PMC12067093, “Discovery and optimisation of a covalent ligand for TRIM25 and its application to targeted protein ubiquitination” (Chemical Science, 2025)
# About 21,000 targets were measured; listed, in parts, are those with the largest changes and a random draw of the rest.
# Compound: Cc1cc(ccc1-c1ccccc1)C(=O)N1CCCN(CC1)C(=O)CCl [compound 10]
# Assay: probe-labelled cysteine peptide fold change vs DMSO (competition) (log2 fold change); higher = less target engagement (more negative = stronger competition)
# Settings: THP-1, incubation time: 4 h
# 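Further: competitive profiling in live THP-1 cells: cysteine peptides tagged with an iodoacetamide desthiobiotin (IA-DTB) probe, intensity after compound treatment relative to DMSO-treated cells.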
target,measurement,setting,value
CUL3_Q13618_462+464_LKTECGCQFTSK (UniProt Q13618),probe-labelled cysteine peptide fold change,10 µM,-0.0794
same,probe-labelled cysteine peptide fold change,50 µM,-1.31
DLGAP5_Q15398_129_YRPDMPCFLLSNQNAVK (UniProt Q15398),probe-labelled cysteine peptide fold change,10 µM,-0.0877
same,probe-labelled cysteine peptide fold change,50 µM,-1.31
DNAJC7_Q99615_175_ALEFAPACHR (UniProt Q99615),probe-labelled cysteine peptide fold change,10 µM,-0.118
same,probe-labelled cysteine peptide fold change,50 µM,-0.577
CNN2_Q99439_215_CASQVGMTAPGTR (UniProt Q99439),probe-labelled cysteine peptide fold change,10 µM,-0.0958
same,probe-labelled cysteine peptide fold change,50 µM,-0.449
DCAF13_Q9NV06_215_FNPIETFLLGSCASDR (UniProt Q9NV06),probe-labelled cysteine peptide fold change,10 µM,0.105
same,probe-labelled cysteine peptide fold change,50 µM,-0.0461
CRTAP_O75718_273_DFYLSIADHYVEVLECK (UniProt O75718),probe-labelled cysteine peptide fold change,10 µM,-0.146
same,probe-labelled cysteine peptide fold change,50 µM,1.08
COLGALT1_Q8NBJ5_283_QAEVQMYVCNK (UniProt Q8NBJ5),probe-labelled cysteine peptide fold change,10 µM,0.265
same,probe-labelled cysteine peptide fold change,50 µM,0.751
COPG1_Q9Y678_440_ETGLSHLCEFIEDCEFTVLATR (UniProt Q9Y678),probe-labelled cysteine peptide fold change,10 µM,0.0873
same,probe-labelled cysteine peptide fold change,50 µM,0.125
CPNE1_Q99829_4+14_AHCVTLVQLSISCDHLIDK (UniProt Q99829),probe-labelled cysteine peptide fold change,10 µM,-0.148
same,probe-labelled cysteine peptide fold change,50 µM,-0.173
DDX50_Q9BQ39_242_LSVACFYGGTSYQSQINHIR (UniProt Q9BQ39),probe-labelled cysteine peptide fold change,10 µM,0.333
same,probe-labelled cysteine peptide fold change,50 µM,-0.294
DIP2A_Q14689_6_GCPLEAAPLPAEVR (UniProt Q14689),probe-labelled cysteine peptide fold change,10 µM,-0.41
same,probe-labelled cysteine peptide fold change,50 µM,-2.19
CSRP1_P21291_167_GLESTTLADKDGEIYCK (UniProt P21291),probe-labelled cysteine peptide fold change,10 µM,-0.0814
same,probe-labelled cysteine peptide fold change,50 µM,-1.06
DHRS4L2_Q6PKH6_86_KQQNVDQAVATLQGEGLSVTGTVCHVGK (UniProt Q6PKH6),probe-labelled cysteine peptide fold change,10 µM,0.254
same,probe-labelled cysteine peptide fold change,50 µM,-0.306
DDX46_Q7L014_646_ASYPCMSLHGGIDQYDR (UniProt Q7L014),probe-labelled cysteine peptide fold change,10 µM,-0.0173
same,probe-labelled cysteine peptide fold change,50 µM,0.231
CSMD2_Q7Z408-3_2_CDAHLR (UniProt Q7Z408),probe-labelled cysteine peptide fold change,10 µM,0.077
same,probe-labelled cysteine peptide fold change,50 µM,-2.14
CSE1L_P55060_344_NLFEDQNTLTSICEK (UniProt P55060),probe-labelled cysteine peptide fold change,10 µM,-0.186
same,probe-labelled cysteine peptide fold change,50 µM,-0.107
CRELD2_Q6UXH1_166_QGDGSCR (UniProt Q6UXH1),probe-labelled cysteine peptide fold change,10 µM,-0.195
same,probe-labelled cysteine peptide fold change,50 µM,-0.265
DENND6A_Q8IWF6_130_VSLHCLLDQFDK (UniProt Q8IWF6),probe-labelled cysteine peptide fold change,10 µM,0.295
same,probe-labelled cysteine peptide fold change,50 µM,1.1
COPB1_P53618_248_CIYNLLQSSSPAVKYEAAGTLVTLSSAPTAIK (UniProt P53618),probe-labelled cysteine peptide fold change,10 µM,0.0928
same,probe-labelled cysteine peptide fold change,50 µM,0.0416
DNMT1_P26358_1476+1478_GVCSCVEAGK (UniProt P26358),probe-labelled cysteine peptide fold change,10 µM,-1.56
same,probe-labelled cysteine peptide fold change,50 µM,< -5
DLEC1_Q9Y238_256_LEDSCR (UniProt Q9Y238),probe-labelled cysteine peptide fold change,10 µM,0.773
same,probe-labelled cysteine peptide fold change,50 µM,1.66
CRYZL1_O95825_302_YLCILK (UniProt O95825),probe-labelled cysteine peptide fold change,10 µM,-0.195
same,probe-labelled cysteine peptide fold change,50 µM,-0.442
DDAH2_O95865_11_CSHALIR (UniProt O95865),probe-labelled cysteine peptide fold change,10 µM,0.0326
same,probe-labelled cysteine peptide fold change,50 µM,0.0102
CXXC1_Q9P0U4_564_VPADEVCGCPLVR (UniProt Q9P0U4),probe-labelled cysteine peptide fold change,10 µM,0.111
same,probe-labelled cysteine peptide fold change,50 µM,-0.109
COPA_P53621_1148_KILSACEK (UniProt P53621),probe-labelled cysteine peptide fold change,10 µM,-0.212
same,probe-labelled cysteine peptide fold change,50 µM,-1.12
DEF6_Q9H4E7_266_GIIPLDAHCCVEVLPDRDGKR (UniProt Q9H4E7),probe-labelled cysteine peptide fold change,10 µM,0.106
same,probe-labelled cysteine peptide fold change,50 µM,-0.227
CRIP1_P50238_52+56_PYCNHPCYAAMFGPK (UniProt P50238),probe-labelled cysteine peptide fold change,10 µM,0.0432
same,probe-labelled cysteine peptide fold change,50 µM,-0.424
CTSH_P09668_272_TGIYSSTSCHK (UniProt P09668),probe-labelled cysteine peptide fold change,10 µM,0.176
same,probe-labelled cysteine peptide fold change,50 µM,-0.114
DHX8_Q14562_1108_AICSGFFR (UniProt Q14562),probe-labelled cysteine peptide fold change,10 µM,-0.267
same,probe-labelled cysteine peptide fold change,50 µM,0.29
CTPS1_P17812_30_SCGLHVTSIK (UniProt P17812),probe-labelled cysteine peptide fold change,10 µM,0.14
same,probe-labelled cysteine peptide fold change,50 µM,0.147
CPSF3_Q9UKF6_626_RLEIMLQDIFGEDCVSVK (UniProt Q9UKF6),probe-labelled cysteine peptide fold change,10 µM,-0.0218
same,probe-labelled cysteine peptide fold change,50 µM,0.198
CMTM3_Q96MX0_38_AFLCSLK (UniProt Q96MX0),probe-labelled cysteine peptide fold change,10 µM,-0.91
same,probe-labelled cysteine peptide fold change,50 µM,-3.05
DHX30_Q7L2E3_673_GEPGGILCFLPGWQEIK (UniProt Q7L2E3),probe-labelled cysteine peptide fold change,10 µM,0.357
same,probe-labelled cysteine peptide fold change,50 µM,0.169
CRYL1_Q9Y2S2_125_VILSSSTSCLMPSK (UniProt Q9Y2S2),probe-labelled cysteine peptide fold change,10 µM,-0.0791
same,probe-labelled cysteine peptide fold change,50 µM,-0.537
CSE1L_P55060_61_VCASVTFK (UniProt P55060),probe-labelled cysteine peptide fold change,10 µM,-0.071
same,probe-labelled cysteine peptide fold change,50 µM,0.0214
DNM1L_O00429_446_IIQHCSNYSTQELLR (UniProt O00429),probe-labelled cysteine peptide fold change,10 µM,-0.165
same,probe-labelled cysteine peptide fold change,50 µM,-0.0631
CTSG_P08311_142_AQEGLRPGTLCTVAGWGR (UniProt P08311),probe-labelled cysteine peptide fold change,10 µM,-0.0347
same,probe-labelled cysteine peptide fold change,50 µM,-0.0423
DBNL_Q9UJU6-3_256_NEQGSTCASLQESAVHPR (UniProt Q9UJU6),probe-labelled cysteine peptide fold change,10 µM,-0.341
same,probe-labelled cysteine peptide fold change,50 µM,-0.167
DNMT1_P26358_1339_ACQLSVVVDDKK (UniProt P26358),probe-labelled cysteine peptide fold change,10 µM,-0.133
same,probe-labelled cysteine peptide fold change,50 µM,-1.16
DDX18_Q9NVP1_407_ANATVDGLEQGYVVCPSEK (UniProt Q9NVP1),probe-labelled cysteine peptide fold change,10 µM,-0.401
same,probe-labelled cysteine peptide fold change,50 µM,0.698
CNPY2_Q9Y2B0_28_SQDLHCGACR (UniProt Q9Y2B0),probe-labelled cysteine peptide fold change,10 µM,-0.272
same,probe-labelled cysteine peptide fold change,50 µM,-0.187
CTNNA1_P35221_461_MSASQLEALCPQVINAALALAAK (UniProt P35221),probe-labelled cysteine peptide fold change,10 µM,0.108
same,probe-labelled cysteine peptide fold change,50 µM,0.332
DGLUCY_Q7Z3D6-2_165_TTVPCVTHAGFCCPLVVTMRPIPK (UniProt Q7Z3D6),probe-labelled cysteine peptide fold change,10 µM,0.017
same,probe-labelled cysteine peptide fold change,50 µM,-0.4
